Experimental data as given in PubChem BioAssay (EPA / NIEHS).
Calls of active or inactive are those of the source. The calls were made as follows: active = hit-call score of the fitted dose curve at least 0.9, where 1 is the maximum; inactive = score below 0.9.

Key:
Conditions in all cases: mRNA level, 48 h; actives raise or lower the signal
[1] = read-out: growth arrest and DNA damage 45 (GADD45B), GADD45B (gene 4616); assay: LTEA_HepaRG_GADD45B: Life Technologies and Expression Analysis (LTEA) Assay for growth arrest and DNA damage 45 (GADD45B) using HepaRG (AID 2283461)
In short: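 Values are bidirectional concentration-response fits against 0.5% DMSO controls. Underlying data: qRT-PCR mRNA levels in human HepaRG liver cells treated 48 h in serum-free induction medium, eight concentrations topping at 100 uM.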

[2] = read-out: ABC Transporter (ABCC3), ABCC3 (gene 8714); assay: LTEA_HepaRG_ABCC3: Life Technologies and Expression Analysis (LTEA) Assay for ABC Transporter (ABCC3) using HepaRG (AID 2283462)
In short: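 Differentiated HepaRG liver cells receive test chemicals at eight concentrations (max 100 uM) for 48 h. Expression of ABCC3 is quantified by qRT-PCR against ACTB, GAPDH and POLR2A, and activity is fitted in both directions against the DMSO control.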

[3] = read-out: ABC Transporter (ABCB11), ABCB11 (gene 8647); assay: LTEA_HepaRG_ABCB11: Life Technologies and Expression Analysis (LTEA) Assay for ABC Transporter (ABCB11) using HepaRG (AID 2283463)
In short: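 ABCB11 transcript levels are read by Fluidigm TaqMan qRT-PCR after 48 h chemical treatment of human HepaRG cells. Concentrations span 100 uM downward in half-log steps with 0.5% DMSO; gain or loss is fitted against DMSO controls.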

[4] = read-out: ABC Transporter (ABCC2), ABCC2 (gene 1244); assay: LTEA_HepaRG_ABCC2: Life Technologies and Expression Analysis (LTEA) Assay for ABC Transporter (ABCC2) using HepaRG (AID 2283464)
In short: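 Gene expression of ABCC2 was determined by qRT-PCR in HepaRG cells exposed 48 h to chemicals (highest 100 uM, half-log dilutions). Activity was fitted in both directions relative to 0.5% DMSO vehicle.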

[5] = read-out: Broad substrate specificity ATP-binding cassette transporter ABCG2 (Homo sapiens) (UniProt Q9UNQ0); assay: LTEA_HepaRG_ABCG2: Life Technologies and Expression Analysis (LTEA) Assay for ABC Transporter (ABCG2) using HepaRG (AID 2283465)
In short: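 Read-out is ABCG2 mRNA induction or loss quantified by qRT-PCR after 48 h chemical treatment of human HepaRG cells, normalized to three housekeeping genes. Concentrations reached 100 uM top in half-log steps; fitting was bidirectional against 0.5% DMSO.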

[6] = read-out: ATP-citrate lyase (ACLY), ACLY (gene 47); assay: LTEA_HepaRG_ACLY: Life Technologies and Expression Analysis (LTEA) Assay for ATP-citrate lyase (ACLY) using HepaRG (AID 2283466)
In short: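 HepaRG, 48 h exposure, 8-pt half-log dilutions (top 100 uM), 0.5% DMSO. Readout: ACLY mRNA, TaqMan qRT-PCR, housekeeping-normalized (ACTB/GAPDH/POLR2A). Bidirectional curve fit vs DMSO.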

[7] = read-out: Peroxisomal acyl-coenzyme A oxidase 1 (ACOX1) gene, ACOX1 (gene 51); assay: LTEA_HepaRG_ACOX1: Life Technologies and Expression Analysis (LTEA) Assay for Peroxisomal acyl-coenzyme A oxidase 1 (ACOX1) gene using HepaRG (AID 2283467)
In short: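 Measured by qRT-PCR against three housekeeping genes: ACOX1 transcript change in human HepaRG cells after 48 h dosing. Concentrations ran up to 100 uM in half-log steps. Curves were fitted bidirectionally relative to 0.5% DMSO.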

[8] = read-out: Alkaline Phosphatase, Placental (ALPP) gene, ALPP (gene 250); assay: LTEA_HepaRG_ALPP: Life Technologies and Expression Analysis (LTEA) Assay for Alkaline Phosphatase, Placental (ALPP) gene using HepaRG (AID 2283468)
In short: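 Expression of ALPP was quantified by qRT-PCR against three housekeeping genes in human HepaRG cultures treated for 48 h with an eight-point concentration series up to 100 uM. Activity in either direction was fitted relative to 0.5% DMSO.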

[9] = read-out: Bcl-2 (BAD) gene, BAD (gene 572); assay: LTEA_HepaRG_BAD: Life Technologies and Expression Analysis (LTEA) Assay for Bcl-2 (BAD) gene using HepaRG (AID 2283469)
In short: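 BAD transcript change, measured by qRT-PCR against three housekeeping genes and fitted in both directions relative to 0.5% DMSO, after 48 h chemical treatment of human HepaRG liver cells at concentrations up to 100 uM.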

[10] = read-out: adenosine kinase (ADK) gene, ADK (gene 132); assay: LTEA_HepaRG_ADK: Life Technologies and Expression Analysis (LTEA) Assay for adenosine kinase (ADK) gene using HepaRG (AID 2283471)
In short: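 Following 48 h exposure of HepaRG cells in 0.5% DMSO (top concentration 100 uM, duplicate wells), ADK mRNA induction or suppression was measured by qRT-PCR, normalised to ACTB/GAPDH/POLR2A, and fitted bidirectionally relative to vehicle.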

[11] = read-out: Alpha-fetoprotein (AFP) gene, AFP (gene 174); assay: LTEA_HepaRG_AFP: Life Technologies and Expression Analysis (LTEA) Assay for Alpha-fetoprotein (AFP) gene using HepaRG (AID 2283472)
In short: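 HepaRG, single lot; 48 h post-plating -> serum-free induction medium; cpd 8-pt, 100 uM top, half-log, 0.5% DMSO, duplicate, 48 h. RNA -> qRT-PCR AFP, norm ACTB/GAPDH/POLR2A. Bidirectional fit vs DMSO.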

[12] = read-out: BCL2L11 (gene 10018); assay: LTEA_HepaRG_BCL2L11: Life Technologies and Expression Analysis (LTEA) Assay for Bcl-2 (BCL2L11) gene using HepaRG (AID 2283473)
In short: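 Cells were plated, cultured 48 h, switched to serum-free induction medium, then dosed in duplicate for 48 h at eight half-log concentrations up to 100 uM. Lysates underwent RNA isolation and TaqMan qRT-PCR; gain or loss versus DMSO was fitted.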

[13] = read-out: Apoptosis regulator Bcl-2 (Homo sapiens) (UniProt P10415); assay: LTEA_HepaRG_BCL2: Life Technologies and Expression Analysis (LTEA) Assay for Bcl-2 gene using HepaRG (AID 2283475)
In short: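 HepaRG, plated 48 h then switched to serum-free induction medium; dosed 48 h, 8 conc. (max 100 uM, half-log steps), duplicate, 0.5% DMSO. Lysis in RLT, RNA isolated, TaqMan qRT-PCR for BCL2; ACTB/GAPDH/POLR2A normalisation; bidirectional fit vs DMSO.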

[14] = read-out: Caspase-3 (Homo sapiens) (UniProt P42574); assay: LTEA_HepaRG_CASP3: Life Technologies and Expression Analysis (LTEA) Assay for cysteine-aspartic acid protease (CASP3) using HepaRG (AID 2283477)
In short: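 In HepaRG liver cells dosed for 48 h at up to 100 uM (eight-point, duplicate), CASP3 expression changes are scored by qRT-PCR. Activity is fitted in both directions with 0.5% DMSO as baseline.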

[15] = read-out: Cytochrome P450 (CYP24A1), CYP24A1 (gene 1591); assay: LTEA_HepaRG_CYP24A1: Life Technologies and Expression Analysis (LTEA) Assay for Cytochrome P450 (CYP24A1) using HepaRG (AID 2283478)
In short: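 Human liver HepaRG cultures receive each chemical for 48 h across an eight-point half-log series topping at 100 uM in 0.5% DMSO. Induction or suppression of CYP24A1 mRNA is scored relative to vehicle after housekeeping-gene normalization.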

[16] = read-out: Cytochrome P450 (CYP1A2), CYP1A2 (gene 1544); assay: LTEA_HepaRG_CYP1A2: Life Technologies and Expression Analysis (LTEA) Assay for Cytochrome P450 (CYP1A2) using HepaRG (AID 2283479)
In short: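 Assesses CYP1A2 mRNA in human HepaRG liver cells after 48 h chemical exposure at up to 100 uM. Values come from qRT-PCR with bidirectional curve fitting relative to DMSO.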

[17] = read-out: cysteine-aspartic acid protease (CASP8), CASP8 (gene 841); assay: LTEA_HepaRG_CASP8: Life Technologies and Expression Analysis (LTEA) Assay for cysteine-aspartic acid protease (CASP8) using HepaRG (AID 2283480)
In short: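 HepaRG, 48 h exposure, duplicate wells; 8 conc, half-log from 100 uM, 0.5% DMSO. Serum-free induction medium. CASP8 mRNA by TaqMan qRT-PCR, norm. ACTB/GAPDH/POLR2A; gain/loss fitted vs DMSO.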

[18] = read-out: Bcl-2 (BID) gene, BID (gene 637); assay: LTEA_HepaRG_BID: Life Technologies and Expression Analysis (LTEA) Assay for Bcl-2 (BID) gene using HepaRG (AID 2283476)
In short: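 Transcript levels of BID, measured by qRT-PCR and normalized to three housekeeping genes, were fitted bidirectionally against DMSO controls. Cells were HepaRG, dosed 48 h at up to 100 uM.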

[19] = read-out: Bcl-2 (BAX) gene, BAX (gene 581); assay: LTEA_HepaRG_BAX: Life Technologies and Expression Analysis (LTEA) Assay for Bcl-2 (BAX) gene using HepaRG (AID 2283470)
In short: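 HepaRG (human liver), 48 h exposure, duplicate wells. 8-pt curve, half-log from 100 uM, 0.5% DMSO. BAX transcript by TaqMan qRT-PCR; ACTB/GAPDH/POLR2A normalization; gain or loss vs DMSO baseline.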

[20] = read-out: Apolipoprotein A-V (APOA5) gene, APOA5 (gene 116519); assay: LTEA_HepaRG_APOA5: Life Technologies and Expression Analysis (LTEA) Assay for Apolipoprotein A-V (APOA5) gene using HepaRG (AID 2283474)
In short: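 Human liver HepaRG cells are treated 48 h with test chemicals (100 uM top, half-log dilutions, 0.5% DMSO). APOA5 mRNA induction or loss is measured by qRT-PCR relative to vehicle.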

Measured: AC50

Apoptosis regulator Bcl-2 (Homo sapiens), sequence (P10415 whole entry, looked up): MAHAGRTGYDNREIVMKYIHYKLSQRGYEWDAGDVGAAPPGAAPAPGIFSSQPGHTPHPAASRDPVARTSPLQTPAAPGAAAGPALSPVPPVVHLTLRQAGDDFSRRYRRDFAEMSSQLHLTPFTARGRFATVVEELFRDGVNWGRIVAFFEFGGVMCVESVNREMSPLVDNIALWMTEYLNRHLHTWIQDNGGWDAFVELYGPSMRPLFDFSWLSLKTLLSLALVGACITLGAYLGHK
Broad substrate specificity ATP-binding cassette transporter ABCG2 (Homo sapiens), sequence (Q9UNQ0 whole entry, looked up): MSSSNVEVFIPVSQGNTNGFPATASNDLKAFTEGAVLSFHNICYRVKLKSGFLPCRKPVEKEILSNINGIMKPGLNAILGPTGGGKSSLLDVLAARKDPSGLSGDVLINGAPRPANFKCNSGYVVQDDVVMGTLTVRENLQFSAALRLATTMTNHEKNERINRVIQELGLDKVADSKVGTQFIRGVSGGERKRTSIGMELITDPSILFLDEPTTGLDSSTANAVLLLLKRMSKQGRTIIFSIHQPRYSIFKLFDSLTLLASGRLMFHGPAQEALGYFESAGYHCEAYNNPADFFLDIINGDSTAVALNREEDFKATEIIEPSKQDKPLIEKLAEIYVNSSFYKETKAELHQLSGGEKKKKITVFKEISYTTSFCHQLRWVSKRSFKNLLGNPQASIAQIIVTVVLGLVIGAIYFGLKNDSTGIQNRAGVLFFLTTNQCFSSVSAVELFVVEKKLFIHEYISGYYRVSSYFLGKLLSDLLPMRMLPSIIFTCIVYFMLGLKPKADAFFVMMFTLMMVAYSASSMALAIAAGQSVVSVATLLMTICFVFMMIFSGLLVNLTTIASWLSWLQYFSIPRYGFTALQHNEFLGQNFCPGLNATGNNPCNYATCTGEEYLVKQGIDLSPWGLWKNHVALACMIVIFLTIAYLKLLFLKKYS
Caspase-3 (Homo sapiens), sequence (P42574 whole entry, looked up): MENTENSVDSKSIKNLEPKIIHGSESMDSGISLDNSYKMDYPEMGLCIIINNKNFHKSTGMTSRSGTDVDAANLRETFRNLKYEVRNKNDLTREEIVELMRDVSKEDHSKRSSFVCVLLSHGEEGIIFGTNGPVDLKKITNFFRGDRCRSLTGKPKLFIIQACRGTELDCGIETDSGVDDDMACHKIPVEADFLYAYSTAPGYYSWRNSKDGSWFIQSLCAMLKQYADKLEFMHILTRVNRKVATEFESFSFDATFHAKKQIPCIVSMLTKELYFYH

COc1cc(S(=O)(=O)O)c(C)cc1N=Nc1c(O)ccc2cc(S(=O)(=O)O)ccc12
not listed: [18] | [19] | [20]
inactive: all other assays above

Nc1nc(N)c2nc(CNc3ccc(C(=O)N[C@@H](CCC(=O)O)C(=O)O)cc3)cnc2n1
active: [3] 104 nM | [11] 110 nM | [16] 99.8 nM
not listed: [19] | [20]
inactive: all other assays above

C[C@]12C=CC(=O)C=C1CC[C@@H]1[C@@H]2C(=O)C[C@@]2(C)[C@H]1CC[C@]2(O)C(=O)CO
active: [4] 50000 nM
not listed: [6] | [15] | [16] | [18] | [20]
inactive: all other assays above

CC(=O)Oc1ccccc1C(=O)O
active: [16] 50000 nM
not listed: [6] | [18] | [19]
inactive: all other assays above
